Laboratory results from PubChem BioAssay (NCATS).
Calls of active or inactive are those of the source. Calls follow the shape of the dose curve; as a rule, active = well fitted curve in the direction sought with a large enough effect; inactive = no such curve, though single readings can be large or run the other way.

Target: Alpha-galactosidase (Coffea arabica) (UniProt Q42656)
Experiment: Counterscreen for Glucocerebrosidase Inhibitors: qHTS Assay for Coffee Bean alpha-Galactosidase at pH 5.9 (AID 998)
Settings: coffee bean alpha-galactosidase enzyme assay; series mostly up to 76.9 µM
Method in brief: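 Green coffee bean enzyme (2 nM) with 4-methylumbelliferyl alpha-D-galactopyranoside (80 uM) in 50 mM citric acid, 0.005% Tween-20, pH 5.9, 20 min at room temperature; compounds 0.7 nM–77 uM. Stopped at pH 10, fluorescence Ex365/Em440; Hill-fit AC50.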

Sequence of Alpha-galactosidase (Coffea arabica) (Q42656 whole entry, looked up): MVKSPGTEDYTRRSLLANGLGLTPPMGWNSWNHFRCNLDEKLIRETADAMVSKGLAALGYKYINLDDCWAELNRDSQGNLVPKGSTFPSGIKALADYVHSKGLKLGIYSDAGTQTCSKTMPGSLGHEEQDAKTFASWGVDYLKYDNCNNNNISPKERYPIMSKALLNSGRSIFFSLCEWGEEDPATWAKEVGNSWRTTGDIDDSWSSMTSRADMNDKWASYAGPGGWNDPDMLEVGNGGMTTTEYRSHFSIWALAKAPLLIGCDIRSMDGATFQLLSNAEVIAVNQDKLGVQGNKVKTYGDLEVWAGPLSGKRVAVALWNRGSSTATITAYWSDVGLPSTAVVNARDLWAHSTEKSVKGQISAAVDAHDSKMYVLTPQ

| SMILES | outcome |
| --- | --- |
| Cc1cn([C@H]2C=C[C@@H](CO)O2)c(=O)[nH]c1=O | inactive |
| Nc1nc2c(ncn2COC(CO)CO)c(=O)[nH]1 | inactive |
| Cc1oncc1C(=O)Nc1ccc(C(F)(F)F)cc1 | inactive |
| NNc1nncc2ccccc12 | inactive |
| O=c1[nH]cc(F)c(=O)[nH]1 | inactive |
| Cc1ccc(S(=O)(=O)NC(=O)NN2CCCCCC2)cc1 | inactive |
| CC(C)NCC(O)COc1cccc2[nH]ccc12 (stereo not given) | inactive |
| N[C@@H]1CONC1=O | inactive |
| O=NN(CCCl)C(=O)NCCCl | inactive |
| O=C1NC(=O)C(c2ccccc2)(c2ccccc2)N1 | inactive |
| CCCN(CCC)CCc1cccc2c1CC(=O)N2 | inactive |
| CN(C)CCCN1c2ccccc2Sc2ccc(Cl)cc21 | inactive |
| CN(C)c1nc(N(C)C)nc(N(C)C)n1 | inactive |
| CCC1(c2ccccc2)C(=O)NCNC1=O | inactive |
| CCCC(CCC)C(=O)O | inactive |
| CC(=O)Nc1nnc(S(N)(=O)=O)s1 | inactive |
| Cn1cnc([N+](=O)[O-])c1Sc1ncnc2nc[nH]c12 | inactive |
| CN1CCC[C@@H]1CCO[C@](C)(c1ccccc1)c1ccc(Cl)cc1 | inactive |

| SMILES | outcome |
| --- | --- |
| CNCCCC1c2ccccc2C=Cc2ccccc21 | inactive |
| CC1(C)NC(=O)N(c2ccc([N+](=O)[O-])c(C(F)(F)F)c2)C1=O | inactive |
| CN/C(=C\[N+](=O)[O-])NCCSCc1ccc(CN(C)C)o1 | inactive |
| NC(=O)NO | inactive |
| NS(=O)(=O)c1cc2c(cc1Cl)NC=NS2(=O)=O | inactive |
| CN(C)CCC[C@@]1(c2ccc(F)cc2)OCc2cc(C#N)ccc21 | inactive |
| CN1CCN(CCCN2c3ccccc3Sc3ccc(Cl)cc32)CC1 | inactive |
| O=C1c2c(O)ccc(O)c2C(=O)c2c(NCCNCCO)ccc(NCCNCCO)c21 | inactive |
| CN(Cc1cnc2nc(N)nc(N)c2n1)c1ccc(C(=O)N[C@@H](CCC(=O)O)C(=O)O)cc1 | inactive |
| Cc1c(OCC(F)(F)F)ccnc1CS(=O)c1nc2ccccc2[nH]1 (stereo not given) | inactive |
| CN(C)CCC=C1c2ccccc2C=Cc2ccccc21 | inactive |
| O=C1CCc2cc(OCCCCc3nnnn3C3CCCCC3)ccc2N1 | inactive |
| O=C(C1CCCCC1)N1CC(=O)N2CCc3ccccc3C2C1 (stereo not given) | inactive |
| CCOC(=O)N1CCC(=C2c3ccc(Cl)cc3CCc3cccnc32)CC1 | inactive |
| NC[C@H](O)c1ccc(O)c(O)c1 | inactive |
| Nc1ncn([C@@H]2O[C@H](CO)[C@@H](O)[C@H]2O)c(=O)n1 | inactive |
| CN(C)CCCN1c2ccccc2CCc2ccc(Cl)cc21 | inactive |
